This note sets out measurements from PubChem BioAssay (NCATS).

Records with an inconclusive call do not appear. Calls of active or inactive are those of the source. Calls follow the shape of the dose curve; as a rule, active = well fitted curve in the direction sought with a large enough effect; inconclusive = small, poorly fitted or top-dose-only effect, or another doubt; inactive = no such curve, though single readings can be large; an effect the other way counts as inactive or inconclusive.

The nature of experiment [1]: S16 Schwann cell viability assay (CellTiter-Glo assay) (AID 624031).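 Also: native untransfected S16 rat Schwann cells; cellular ATP luminescence as a viability measure; nearly all actives have a fitted effect of over 70% in size.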 In a few lines: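 Cells were seeded at 500-750 per well in phenol red-free DMEM with 10% FBS and left overnight. Compounds or DMSO were pinned in, incubation ran 24 h at 37 °C/5% CO2, then CellTiter-Glo reagent was added and luminescence measured.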
In general terms: Cellular ATP, detected with luciferase, serves as a proxy for viable cell number.

Another experiment deals with AA1029. Nature of the experiment: qHTS profiling for inhibitors of Plasmodium falciparum proliferation (AID 504749). Also: nearly all actives have a fitted effect of over 60% in size. Also: potency is read from the fitted curve at half-maximal effect. Conditions: P. falciparum in erythrocytes, SYBR Green DNA, 72 h; series mostly up to 12.8 µM. The method in brief:
(§1)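 SYBR Green fluorescence of parasite DNA, read after lysis and overnight dark incubation, measured growth over 72 h in erythrocyte culture at 0.3% parasitemia and 2.5% hematocrit. Data normalised to DMSO and 0.29 uM artemisinin, with plate-drift correction.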
In general terms: qHTS replaces the single test concentration by a dilution series.

For a further experiment, the system named is AS120. Described as above. The conditions noted are these: P. falciparum in erythrocytes, SYBR Green DNA, 72 h; series mostly up to 12.8 µM. In a few lines:
as §1

The subject of a further experiment is ATS189. The description is as above. Conditions: P. falciparum in erythrocytes, SYBR Green DNA, 72 h; series mostly up to 12.8 µM. The method in brief: as §1
The next experiment concerns ATS95. The description is as above. The conditions noted are these: P. falciparum in erythrocytes, SYBR Green DNA, 72 h; series mostly up to 12.8 µM. The method in brief:
as §1

Another experiment relates to CP191. Described as above. Conditions: P. falciparum in erythrocytes, SYBR Green DNA, 72 h; series mostly up to 12.8 µM. In a few lines:
as §1

A further experiment relates to CP192. The description is as above. Conditions: P. falciparum in erythrocytes, SYBR Green DNA, 72 h; series mostly up to 12.8 µM. The method in brief:
as §1

A further experiment relates to CP238. The description is as above. Conditions: P. falciparum in erythrocytes, SYBR Green DNA, 72 h; series mostly up to 12.8 µM. In a few lines: as §1
In another experiment the test system is CP247. Described as above. The conditions noted are these: P. falciparum in erythrocytes, SYBR Green DNA, 72 h; series mostly up to 12.8 µM. The method in brief: as §1
A further experiment concerns CP256. Described as above. The conditions noted are these: P. falciparum in erythrocytes, SYBR Green DNA, 72 h; series mostly up to 12.8 µM. In a few lines: as §1
The test system of another experiment is CP262. Described as above. Conditions: P. falciparum in erythrocytes, SYBR Green DNA, 72 h; series mostly up to 12.8 µM. The method in brief:
as §1

In a further experiment the test system is CP265. The experiment is described as above. The conditions noted are these: P. falciparum in erythrocytes, SYBR Green DNA, 72 h; series mostly up to 12.8 µM. In a few lines: as §1
The next experiment has as its system Dd2. Described as above. Conditions: P. falciparum in erythrocytes, SYBR Green DNA, 72 h; series mostly up to 12.8 µM. The method in brief: as §1
Another experiment deals with N140. The description is as above. The conditions noted are these: P. falciparum in erythrocytes, SYBR Green DNA, 72 h; series mostly up to 12.8 µM. The method in brief:
as §1

A further experiment has as its system P93_24. The experiment is described as above. Conditions: P. falciparum in erythrocytes, SYBR Green DNA, 72 h; series mostly up to 12.8 µM. In a few lines:
as §1

For the next experiment, the system named is PAD. The experiment is described as above. The conditions noted are these: P. falciparum in erythrocytes, SYBR Green DNA, 72 h; series mostly up to 12.8 µM. The method in brief:
as §1

For another experiment, the system named is PC15. The description is as above. The conditions noted are these: P. falciparum in erythrocytes, SYBR Green DNA, 72 h; series mostly up to 12.8 µM. In a few lines: as §1
For the next experiment, the system named is SC27B. The experiment is described as above. The conditions noted are these: P. falciparum in erythrocytes, SYBR Green DNA, 72 h; series mostly up to 12.8 µM. In a few lines:
as §1

Another experiment deals with TAB109. The description is as above. Conditions: P. falciparum in erythrocytes, SYBR Green DNA, 72 h; series mostly up to 12.8 µM. In a few lines:
as §1

The test system of a further experiment is TAB165. Described as above. The conditions noted are these: P. falciparum in erythrocytes, SYBR Green DNA, 72 h; series mostly up to 12.8 µM. In a few lines:
as §1

As to `NS(=O)(=O)c1cc2c(cc1Cl)N[C@@H](CC1CCCC1)NS2(=O)=O`, the compound was called inactive in experiment [1]. In addition, the Potency result in the experiment with AA1029, in the experiment on AS120, in the experiment on ATS189, with ATS95, with CP191 and in the experiment on CP192 was “inactive” throughout. Besides, the Potency entry in the experiment with CP238, in the experiment on CP247, with CP256, in the experiment with CP262, with CP265 and with Dd2 was “inactive” each time. The Potency result in the experiment with N140, in the experiment with P93_24, in the experiment with PAD, in the experiment with PC15, in the experiment on SC27B and in the experiment with TAB109 was “inactive” each time. The Potency result with TAB165 was “inactive”.

In the case of `CCC(=O)O[C@@]1(C(=O)SCF)[C@@H](C)C[C@H]2[C@@H]3C[C@@H](F)C4=CC(=O)C=C[C@@]4(C)[C@]3(F)[C@@H](O)C[C@]21C`, the compound was classed as inactive in experiment [1]. Also, the Potency entry in the experiment on CP192, in the experiment on CP247, in the experiment with CP256, in the experiment on CP262 and in the experiment with SC27B was “inactive” each time. The Potency with N140 is 3.98 µM (active); in the experiment on P93_24, 3.55 µM (active); in the experiment with TAB165, 3.16 µM (active).

On to `CC(=O)OCC(=O)[C@@]1(O)CC[C@@H]2[C@H]3CCC4=CC(=O)C=C[C@]4(C)[C@]3(F)[C@@H](O)C[C@@]21C`, for which, in [1], the result was inactive. The Potency entry with AA1029, in the experiment on AS120, with ATS189, with ATS95, with CP191 and with CP192 was “inactive” throughout. Further, the Potency result with CP238, in the experiment with CP247, in the experiment on CP256, with CP262, in the experiment on CP265 and with Dd2 was “inactive” in each case. Moreover, the Potency entry with N140, in the experiment with P93_24, with PAD, in the experiment on PC15, in the experiment on SC27B and in the experiment with TAB109 was “inactive” each time. Besides, the Potency result with TAB165 was “inactive”.

For `NS(=O)(=O)c1cc2c(cc1Cl)N[C@@H](C(Cl)Cl)NS2(=O)=O`, in experiment [1], the compound was classed as inactive. The Potency entry in the experiment on AA1029, with AS120, in the experiment with ATS189, in the experiment on ATS95, in the experiment with CP191 and with CP192 was “inactive” in each case. In addition, the Potency entry with CP238, in the experiment on CP247, in the experiment on CP256, in the experiment on CP262, in the experiment on CP265 and with Dd2 was “inactive” in each case. Moreover, the Potency entry with N140, with P93_24, in the experiment on PAD, with PC15, in the experiment with SC27B and with TAB109 was “inactive” throughout. In addition, the Potency result with TAB165 was “inactive”.

For `Cc1ccc(S(=O)(=O)NC(=O)NN2C[C@H]3CCC[C@@H]3C2)cc1`, the compound was classed as inactive in experiment [1]. The Potency result in the experiment on AA1029, in the experiment with AS120, in the experiment with ATS189, in the experiment on ATS95, in the experiment with CP191 and with CP192 was “inactive” each time. Besides, the Potency entry in the experiment with CP238, in the experiment with CP247, in the experiment with CP256, in the experiment with CP262, in the experiment on CP265 and in the experiment on Dd2 was “inactive” each time. The Potency result in the experiment on N140, in the experiment on P93_24, in the experiment on PAD, in the experiment with PC15, with SC27B and in the experiment on TAB109 was “inactive” throughout. The Potency entry with TAB165 was “inactive”.

As for `NS(=O)(=O)c1cc2c(cc1C(F)(F)F)N[C@H](Cc1ccccc1)NS2(=O)=O`, in experiment [1], the result was inactive. The Potency result in the experiment on AA1029, in the experiment with AS120, in the experiment on ATS189, with ATS95, in the experiment on CP191 and in the experiment with CP192 was “inactive” each time. For the same compound, the Potency entry in the experiment on CP238, in the experiment on CP247, in the experiment on CP256, with CP262, in the experiment with CP265 and with Dd2 was “inactive” in each case. The Potency result in the experiment with N140, in the experiment on P93_24, in the experiment with PAD, in the experiment on PC15, with SC27B and in the experiment with TAB109 was “inactive” throughout. For the same compound, in the experiment with TAB165, the Potency result was “inactive”.

Consider `CCC[C@@H]1O[C@@H]2C[C@@H]3[C@H]4CCC5=CC(=O)C=C[C@@]5(C)[C@H]4[C@H](O)C[C@@]3(C)[C@@]2(C(=O)CO)O1`, for which the Potency in the experiment with AA1029 was 11.2 µM (active); in the experiment with AS120, 11.2 µM (active); in the experiment on ATS189, 7.08 µM (active); in the experiment with CP191, 11.2 µM (active); in the experiment on CP247 it was 8.91 µM (active); in the experiment on CP256, 11.2 µM (active). Besides, the Potency is 12.6 µM (active) in the experiment with Dd2, 8.91 µM (active) with P93_24, 7.94 µM (active) with TAB109 and 11.2 µM (active) in the experiment with TAB165. In the experiment with CP262, the Potency entry was “inactive”.
